According to PubChem BioAssay (Tox21):
Records with an inconclusive call do not appear. A call without a number means that no potency is given here. Activity calls are given as the source filed them. Calls follow the shape of the full dose curve.

Assay: p53 small molecule agonists, cell-based qHTS assay with human liver microsomes (AID 1963577);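 also: p53 response element beta-lactamase reporter cells with liver microsomes plus NADPH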
Conditions: HCT-116 p53RE-bla with human liver microsomes, ratio, 16 h; series mostly up to 66 µM
Description: National Center for Advancing Translational Sciences [NCATS]
Division of Preclinical Innovation [DPI]
U.S. Environmental Protection Agency [EPA]
National Institutes of Environmental Health Sciences [NIEHS]
National Toxicology Program [NTP]
U.S. Food and Drug Administration [FDA]
p53, a tumor suppressor protein, is activated following cellular insult, including DNA damage and other cellular stresses. The activation of p53 regulates cell fate by inducing DNA repair, cell cycle arrest, apoptosis, or cellular senescence. The activation of p53, therefore, is a good indicator of DNA damage and other cellular stresses. […] The activation of the reporter gene under culture conditions can be detected by fluorescence intensity.
Tox21 Assay Protocol Summary:
The p53RE-bla cells were dispensed at 4,000cells/3ul/well in 1536-well black-clear bottom plates. After the assay plates were incubated at 37 C, 5% CO2 incubator for 5 hours, 23 nL of compounds dissolved in DMSO, positive controls or DMSO only was transferred to the assay plate. Following compound addition, 3 uL of human liver microsomes (XenoTech, Kansas City, KS) at final concentration of 0.5 mg/mL and 1uL of Beta-Nicotinamide adenine dinucleotide 2-phosphate (NADPH) at final concentration of 0.5 mg/mL were transferred to the assay plate. The plates were incubated at 37 C for 16 hours. 1 uL of LiveBLAzer detection mixture was added to each well and the plates were incubated at room temperature in the dark for 2 h.

| SMILES | Potency |
| --- | --- |
| C=CC(=O)OCCCC | inactive |
| Cc1cc(CC(=O)O)n(C)c1C(=O)c1ccc(Cl)cc1 | inactive |
| c1ccc2c(c1)ccc1cc3c(ccc4ccccc43)cc12 | inactive |
| OCC1CCCO1 (stereo not given) | inactive |
| CC(C)CC(=O)CC(C)C | inactive |
| Nc1c2c(nc3ccccc13)CCCC2 | inactive |
| COc1ccc(C(=O)c2ccccc2)c(O)c1 | inactive |
| COc1ccc2[nH]cc(CCNC(C)=O)c2c1 | inactive |
| CN(C)C(=O)Nc1ccc(Cl)c(Cl)c1 | inactive |
| CC(C)(C#N)c1cc(Cn2cncn2)cc(C(C)(C)C#N)c1 | inactive |
| CC1=CC(C)(C)Nc2ccccc21 | inactive |
| CCCCCCCCCCCCCC[N+](C)(C)C | inactive |
| COC(=O)c1ccc(O)cc1 | inactive |
| CN(C)c1nc(N(C)C)nc(N(C)C)n1 | inactive |
| CCC(Cc1c(I)cc(I)c(N)c1I)C(=O)O (stereo not given) | inactive |
| CN1C(C(=O)Nc2ccccn2)=C(O)c2ccccc2S1(=O)=O | inactive |
| CSc1ccc(Cl)cc1 | inactive |
| CCCCCCOC(C)=O | inactive |
| CC(=O)Oc1c(C)c(C)c2c(c1C)CC[C@@](C)(CCC[C@H](C)CCC[C@H](C)CCCC(C)C)O2 | inactive |
| CC1=C(/C=C/C(C)=C/C=C/C(C)=C/C(=O)Nc2ccc(O)cc2)C(C)(C)CCC1 | inactive |

| SMILES | Potency |
| --- | --- |
| O=C1O[C@H](CO)[C@@H](O)[C@H](O)[C@H]1O | inactive |
| CC(O)CN(CCN(CC(C)O)CC(C)O)CC(C)O (stereo not given) | inactive |
| C=CC(C)CCCC(C)(C)O (stereo not given) | inactive |
| O=c1c(-c2ccc(O)cc2)coc2cc(O)cc(O)c12 | inactive |
| CCCCC(CC)COC(=O)c1ccc(C(=O)OCC(CC)CCCC)cc1 (stereo not given) | inactive |
| CCCCC/C=C\C/C=C\CCCCCCCC(=O)OC | inactive |
| Cc1ccc(S(=O)(=O)NCl)cc1 | inactive |
| CN(C)CCCN | inactive |
| OC[C@@H](O)[C@H](O)[C@H](O)[C@@H](O)CO | inactive |
| OCCO | inactive |
| CCCCCC(=O)O | inactive |
| Nc1ccc(S(=O)(=O)Nc2cnc3ccccc3n2)cc1 | inactive |
| CCCCNC(N)=O | inactive |
| CC(=O)O[C@]1(C(C)=O)CC[C@H]2[C@@H]3C[C@H](C)C4=CC(=O)CC[C@]4(C)[C@H]3CC[C@@]21C | inactive |
| CCCCCCCCCCCO | inactive |
| CCCCC(CC)COC(=O)CS (stereo not given) | inactive |
| C=C(C)C(=O)Nc1ccc(Cl)c(Cl)c1 | inactive |
| Nc1ccc(C(=O)O)cc1 | inactive |
| COC(=O)C1CCC(C(=O)OC)CC1 (stereo not given) | inactive |
| Nc1cccc(N)c1 | inactive |
